Records with an inconclusive call do not appear. The source made the active and inactive calls. Unless noted, the call rests on the fitted dose curve; in most records, active means well fitted curve in the direction sought with a large enough effect in the repeat runs; inconclusive means weak or mixed curves; inactive means no such curve, though single readings can be large; an effect the other way counts as inactive or inconclusive.
Columns and labels:
[1] = qHTS assay for small molecules that induce genotoxicity in human embryonic kidney cells expressing luciferase-tagged ATAD5 (AID 651632); further: on the % scale 0 is the no-effect control and ±100 the full control effect; nearly all actives have a fitted effect of over 15% in size
In short: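 HEK293T cells carrying a luciferase reporter tagged to ATAD5 were exposed to compound or DMSO vehicle for 16 hr at 37C, 5% CO2. Amplite was added, and after 30 min at room temperature luciferase activity was read as a marker of ATAD5 induction.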

[2] = qHTS assay for small molecule agonists of the p53 signaling pathway - cell viability (AID 651633; calls by dose curve;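 further: p53RE-bla HCT reporter cells with a stable beta-lactamase p53 reporter; series mostly up to about 83 µM; on the % scale 0 is the no-effect control and ±100 the full control effect; nearly all actives have a fitted effect of over 30% in size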)
In short: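 p53RE-bla cells, seeded at 4,000 per well and rested 5 h at 37 C/5% CO2, received compounds in DMSO for 16 h at 37 C. CellTiter-Glo was then added, and luminescence was read after 30 min at room temperature to gauge cytotoxicity.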

[3] = qHTS assay for small molecules that induce genotoxicity in human embryonic kidney cells expressing luciferase-tagged ATAD5 - cell viability (AID 651634; calls by dose curve; further: on the % scale 0 is the no-effect control and ±100 the full control effect; nearly all actives have a fitted effect of over 25% in size)
In short: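 HEK293T cells expressing luciferase-tagged ATAD5 were exposed to compound or DMSO for 15.5 hr at 37C, 5% CO2. Viability was then read as live-cell protease activity by CellTiter-Fluor fluorescence after 30 min at 37C.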

[4] = qHTS assay for small molecule disruptors of the mitochondrial membrane potential - cell viability (AID 720634; calls by dose curve;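 further: human HepG2 liver cancer cells; series mostly up to about 83 µM; on the % scale 0 is the no-effect control and ±100 the full control effect; nearly all actives have a fitted effect of over 20% in size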)
In short: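 HepG2 cells seeded overnight at 37 C, then exposed to compound or DMSO for 1 hr at 37 C, 5% CO2. m-MPI dye added, then CellTiter-Glo for 30 min at room temperature; viability read as ATP luminescence.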

[5] = qHTS assay for small molecule disruptors of the mitochondrial membrane potential (AID 720635); further: potency means the concentration at half of the fitted maximal effect
In short: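 HepG2 cells (2,000/well) attached overnight at 37C, then took compound for 1 hr at 37C, 5% CO2. Mito-MPS dye was added for 30 min; fluorescence was read at 490/535 nm (monomers) and 540/590 nm (aggregates).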

[6] = qHTS assay to test for compound auto fluorescence at 535 nm (green) in HepG2 cells (AID 720675); further: on the % scale 0 is the no-effect control and ±100 the full control effect
[7] = qHTS assay to test for compound auto fluorescence at 460 nm (blue) in HEK293 cells (AID 720678); further: on the % scale 0 is the no-effect control and ±100 the full control effect
In short: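 Blue read-out at excitation 405 nm and emission 460 nm follows overnight compound exposure of HEK293 cells at 37C in 5% CO2. Activity is given as auto fluorescence equivalency to triamterene.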

[8] = qHTS assay to test for compound auto fluorescence at 590 nm (red) in HEK293 cells (AID 720679); further: on the % scale 0 is the no-effect control and ±100 the full control effect
In short: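 Red channel, Ex/Em 540/590nm; signal expressed as equivalency to Rose Bengal sodium. HEK293, 2,000 cells/well, 10% dialyzed FBS; 23 nL compound pinned after 4-5 hr attachment; overnight 37C/5% CO2 before reading.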

[9] = qHTS assay to test for compound auto fluorescence at 535 nm (green) in HEK293 cells (AID 720680); further: on the % scale 0 is the no-effect control and ±100 the full control effect
[10] = qHTS assay to test for compound auto fluorescence at 460 nm (blue) in HEK293 cell free culture (AID 720681); further: on the % scale 0 is the no-effect control and ±100 the full control effect
In short: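 Test compounds were pinned into cell-free culture medium (DMEM with 10% FBS) and fluorescence was read directly at Ex/Em 405/460 nm. Signals were expressed as fluorescence equivalents of triamterene, with DMSO vehicle as control.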

[11] = qHTS assay to test for compound auto fluorescence at 535 nm (green) in HEK293 cell free culture (AID 720682); further: on the % scale 0 is the no-effect control and ±100 the full control effect
In short: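 Green-channel intensity (Ex/Em 485/535 nm) was recorded from compound-treated wells containing only DMEM with 10% FBS. Fluorescein provided the equivalency standard.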

[12] = qHTS assay to test for compound auto fluorescence at 590 nm (red) in HEK293 cell free culture (AID 720683); further: on the % scale 0 is the no-effect control and ±100 the full control effect
In short: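 Tox21 10K library compounds were pinned into cell-free DMEM with 10% FBS and fluorescence was read at excitation 540 nm. Activity is expressed as Rose Bengal sodium equivalency.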

[13] = qHTS assay to test for compound auto fluorescence at 590 nm (red) in HepG2 cell free culture (AID 720684); further: on the % scale 0 is the no-effect control and ±100 the full control effect
In short: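 Red fluorescence (540 nm excitation, 590 nm emission) was measured after compound transfer into cell-free MEM supplemented with 10% FBS. Values are equivalencies against Rose Bengal sodium.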

[14] = qHTS assay to test for compound auto fluorescence at 460 nm (blue) in HepG2 cell free culture (AID 720685); further: on the % scale 0 is the no-effect control and ±100 the full control effect
In short: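 Compound (23 nL) or DMSO pinned into cell-free MEM with 10% FBS; blue fluorescence read at 405/460 nm excitation/emission, expressed as auto-fluorescence equivalency to triamterene.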

[15] = qHTS assay to test for compound auto fluorescence at 460 nm (blue) in HepG2 cells (AID 720687); further: on the % scale 0 is the no-effect control and ±100 the full control effect
In short: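 Cells (2,000/well in MEM with 10% FBS) attached overnight at 37 C, then were exposed to compound or DMSO for 1 hr at 37 C, 5% CO2. Fluorescence read at Ex/Em 405/460 nm, expressed as triamterene-equivalent signal.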

[16] = target: Glucocorticoid receptor (Homo sapiens) (UniProt P04150); experiment: qHTS assay to identify small molecule agonists of the glucocorticoid receptor (GR) signaling pathway (AID 720691; active means well fitted activation curve with a large enough effect in the signal ratio in the repeat runs, not every such curve was filed as active; the % refers to the signal ratio; further: potency means the concentration at half of the fitted maximal effect)
In short: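 GR-bla HeLa cells (beta-lactamase reporter under glucocorticoid response element) were plated 4 h at 37 C/5% CO2, given compounds in DMSO, and incubated 18 h at 37 C. LiveBLAzer B/G FRET substrate was added for 2 h at room temperature, then fluorescence intensity read.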

[17] = qHTS assay for small molecule agonists of the p53 signaling pathway (AID 651631; calls by dose curve; further: nearly all actives have a fitted effect of over 15% in size; further: potency means the concentration at half of the fitted maximal effect)
In short: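 We treat p53RE-bla HCT-116 cells with compounds for 16 h at 37 °C, add LiveBLAzer B/G FRET substrate for 2 h at room temperature, and measure fluorescence intensity.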

[18] = qHTS assay to test for compound auto fluorescence at 590 nm (red) in HepG2 cells (AID 720674); further: on the % scale 0 is the no-effect control and ±100 the full control effect
In short: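 Rose Bengal sodium served as the red fluorophore standard. HepG2 monolayers (overnight attachment, MEM with 10% FBS) were exposed to test compounds for 1 hr at 37 C and read at Ex 540/Em 590 nm.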

[19] = qHTS assay to test for compound auto fluorescence at 535 nm (green) in HepG2 cell free culture (AID 720686); further: on the % scale 0 is the no-effect control and ±100 the full control effect
[20] = target: Glucocorticoid receptor (Homo sapiens) (UniProt P04150); experiment: qHTS assay to identify small molecule antagonists of the glucocorticoid receptor (GR) signaling pathway (AID 720692; active means well fitted inhibition curve with a large enough effect in the signal ratio in the repeat runs, not every such curve was filed as active; the % refers to the signal ratio; further: potency means the concentration at half of the fitted maximal effect)
In short: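 GR-bla HeLa cells (beta-lactamase reporter under glucocorticoid response element) were pre-plated 4 h at 37 C, treated with compounds plus 5 nM dexamethasone (final) for 18 h, then read by LiveBLAzer B/G FRET fluorescence after 2 h.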

Chain of Glucocorticoid receptor (Homo sapiens) (P04150 whole entry, looked up): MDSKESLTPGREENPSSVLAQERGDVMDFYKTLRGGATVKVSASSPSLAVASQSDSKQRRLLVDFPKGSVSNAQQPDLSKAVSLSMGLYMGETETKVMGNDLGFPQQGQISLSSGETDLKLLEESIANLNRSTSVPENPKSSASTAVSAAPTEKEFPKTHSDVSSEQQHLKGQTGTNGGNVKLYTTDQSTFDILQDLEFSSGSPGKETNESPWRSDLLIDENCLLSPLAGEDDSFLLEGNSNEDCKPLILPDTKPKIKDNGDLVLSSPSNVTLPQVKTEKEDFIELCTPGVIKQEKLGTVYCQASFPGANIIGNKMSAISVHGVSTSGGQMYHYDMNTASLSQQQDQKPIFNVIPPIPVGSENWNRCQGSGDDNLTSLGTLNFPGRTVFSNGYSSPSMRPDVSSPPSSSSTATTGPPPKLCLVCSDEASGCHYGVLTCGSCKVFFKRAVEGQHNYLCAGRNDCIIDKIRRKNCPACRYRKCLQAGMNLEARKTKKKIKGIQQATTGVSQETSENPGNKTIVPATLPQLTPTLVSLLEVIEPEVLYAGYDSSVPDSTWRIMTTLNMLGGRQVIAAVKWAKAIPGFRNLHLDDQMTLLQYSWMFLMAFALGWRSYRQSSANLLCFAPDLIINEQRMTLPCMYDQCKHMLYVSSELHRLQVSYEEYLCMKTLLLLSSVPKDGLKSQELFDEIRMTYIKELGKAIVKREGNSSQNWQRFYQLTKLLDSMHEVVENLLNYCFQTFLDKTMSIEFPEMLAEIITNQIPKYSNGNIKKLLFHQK

CCCCC(CC)CNCC(CC)CCCC (centres undefined)
inactive: Potency [1] | Potency [2] | Potency [3] | Potency [4] | Potency [5] | outcome [6] | Potency [7] | outcome [8] | outcome [9] | Potency [10] | outcome [11] | outcome [12] | outcome [13] | Potency [14] | Potency [15] | Potency [16]

O=C(O)c1cccc(O)c1
inactive: Potency [17] | Potency [1] | Potency [2] | Potency [5] | outcome [18] | outcome [6] | Potency [7] | outcome [8] | Potency [10] | outcome [11] | outcome [12] | outcome [13] | Potency [14] | outcome [19] | Potency [15]

NC(=O)Nc1ccc(Cl)c(Cl)c1
active: Potency [5] 48.4 µM | Potency [20] 48.9 µM
inactive: Potency [1] | Potency [2] | Potency [3] | Potency [4] | outcome [6] | Potency [7] | outcome [8] | outcome [9] | Potency [10] | outcome [11] | outcome [12] | outcome [13] | Potency [14] | outcome [19] | Potency [15]

CC1(C)C(=O)N(Br)C(=O)N1Cl
inactive: Potency [17] | Potency [1] | Potency [2] | outcome [18] | outcome [6] | Potency [7] | outcome [9] | Potency [10] | outcome [11] | outcome [12] | outcome [13] | Potency [14] | outcome [19] | Potency [15]

NC(=O)Nc1ccc(Cl)cc1
inactive: Potency [1] | Potency [2] | Potency [3] | Potency [4] | outcome [18] | outcome [6] | Potency [7] | outcome [8] | outcome [9] | Potency [10] | outcome [11] | outcome [12] | outcome [13] | Potency [14] | outcome [19] | Potency [15] | Potency [16]

CCCCC1C(=O)N(c2ccccc2)N(c2ccc(O)cc2)C1=O (centres undefined)
inactive: Potency [1] | Potency [3] | Potency [4] | fluorescence, relative to Rose Bengal [18] -0.0374% [at 18.6 µM] | fluorescence, % of fluorescein control [6] -0.0204% [at 18.6 µM] | fluorescence, % of triamterene [7] -0.133% [at 18.6 µM] | fluorescence, % of fluorescent control [8] -0.0017% [at 18.6 µM] | fluorescence, % of fluorescein [9] -0.124% [at 18.6 µM] | fluorescence, % of fluorescent control [10] -0.0788% [at 18.6 µM] | activity change [11] -0.39% [at 18.6 µM] | fluorescence, % of fluorescent control [12] 0.0102% [at 18.6 µM] | fluorescence, % of Rose Bengal [13] -0.239% [at 18.6 µM] | fluorescence, % of fluorescent control [14] -0.111% [at 18.6 µM] | Potency [16]
active: Potency [17] 12.7 µM

CCCCC(=O)O[C@]1(C(=O)CO)[C@@H](C)C[C@H]2[C@@H]3CCC4=CC(=O)C=C[C@]4(C)[C@@]3(F)[C@@H](O)C[C@@]21C
inactive: Potency [17] | Potency [1] | outcome [6] | Potency [7] | outcome [9] | Potency [10] | outcome [11] | outcome [12] | outcome [13] | Potency [14] | outcome [19] | Potency [15]
active: Potency [16] 0.0019 µM

CCCCCCCC/C=C\CCCCCCCC(=O)OC(CO)CO
inactive: Potency [1] | Potency [2] | Potency [3] | Potency [4] | Potency [5] | outcome [18] | outcome [6] | Potency [7] | outcome [8] | outcome [9] | Potency [10] | outcome [11] | outcome [12] | outcome [13] | Potency [14] | Potency [15] | Potency [16]

Source: PubChem BioAssay (Tox21)
